PLK1 PBD inh – qHTS for Inhibitors of PLK1-PDB (polo-like kinase 1 - polo-box domain): Primary Screen | Serine/threonine-protein kinase PLK1 (Homo sapiens), P53350 | Plk1 PBD binding of FITC phosphopeptide, fluorescence polarization | Potency, µM, without a hit: max response, negative = inhibition, hits mostly inhibitors | actives 2.8% (n = 360,000); also: potency is read from the fitted curve at half-maximal effect; series mostly up to about 57 µM; % is scaled to controls: 0 for no effect and ±100 for the full control effect; nearly all actives have a fitted effect of over 65% in size
Target sequence (P53350 whole entry, looked up, the tested form may be a part): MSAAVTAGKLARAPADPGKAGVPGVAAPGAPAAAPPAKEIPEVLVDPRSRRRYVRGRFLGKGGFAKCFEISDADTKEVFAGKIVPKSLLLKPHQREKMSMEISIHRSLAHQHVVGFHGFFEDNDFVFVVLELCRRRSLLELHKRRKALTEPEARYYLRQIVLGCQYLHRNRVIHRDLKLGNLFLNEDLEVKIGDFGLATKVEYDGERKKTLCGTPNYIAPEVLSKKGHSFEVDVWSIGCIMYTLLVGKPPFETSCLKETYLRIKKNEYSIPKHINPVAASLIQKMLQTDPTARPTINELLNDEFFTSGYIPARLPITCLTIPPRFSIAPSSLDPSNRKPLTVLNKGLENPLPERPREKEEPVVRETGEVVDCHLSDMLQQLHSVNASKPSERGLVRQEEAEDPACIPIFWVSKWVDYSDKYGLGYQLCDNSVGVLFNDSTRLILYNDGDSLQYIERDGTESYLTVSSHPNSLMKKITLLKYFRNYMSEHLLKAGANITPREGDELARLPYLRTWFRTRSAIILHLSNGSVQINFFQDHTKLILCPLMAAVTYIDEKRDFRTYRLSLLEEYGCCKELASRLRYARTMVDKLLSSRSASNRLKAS
TSHR antagonist – Antagonists of the Thyroid Stimulating Hormone Receptor: HTS campaign | TSHR-expressing cells, TSH-stimulated cAMP HTRF, 2 h; hits give low values | activity change, negative = inhibition, % at 11.5 µM | actives 0.2% (n = 330,000) | AID 504810, 2011;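 active = activity change below a set negative limit, meaning inhibition stronger than a set level, cut at about -70% in these data; inconclusive = activity change between two set negative limits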; also: % is scaled to controls: 0 for no effect and ±100 for the full control effect
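Cell-based HTRF cAMP assay; TSHR cells + compound, TSH EC80 (4nM final), 2 h, 37 deg C. Lysis with anti-cAMP cryptate and cAMP-d2, 30 min RT, read 665/620 nm.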
Vif-A3F inh – qHTS for Inhibitors of Vif-A3F Interactions: qHTS. actives 0.2% (n = 390,000). Potency, µM (doses to about 46.1 µM), without a hit: at the top dose activity, negative = active. HeLa A3F-eYFP + Vif (tagged APOBEC3F with the HIV-1 protein that degrades it), YFP fluorescence increase. AID 602313, 2012; also: potency is read from the fitted curve at half-maximal effect; % of control where 0% means no effect; nearly all actives have a fitted effect of over 65% in size
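HeLa cells stably expressing Vif plus C-terminally eYFP-tagged A3F were seeded, incubated overnight at 37 deg C, dosed with compound, incubated overnight again at 37 deg C. Yellow fluorescence (Ex 488/Em 500-530) reported blocked Vif-mediated A3F-eYFP degradation.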
Vif-A3G inh – qHTS for Inhibitors of Vif-A3G Interactions: qHTS; actives 0.076% (n = 410,000); DNA dC->dU-editing enzyme APOBEC-3G (Homo sapiens), Q9HC16; Potency, µM (titrated, usually from 46.1 µM), for inactives: at the top dose activity, negative = active, usual class: inhibitors; HeLa A3G-eYFP + Vif (tagged APOBEC3G with the HIV-1 protein that degrades it), YFP fluorescence, overnight; also: potency is read from the fitted curve at half-maximal effect; % is scaled to controls: 0 for no effect and ±100 for the full control effect; nearly all actives have a fitted effect of over 60% in size
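Read-out is eYFP fluorescence (Ex 488/Em 500-530) from Vif-expressing HeLa A3G-eYFP cells; more signal means A3G escaped Vif-mediated degradation. Cells plated overnight, compound pinned in, incubated overnight at 37 deg C.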
VDR inhibitor – Inhibitors of the vitamin D receptor (VDR): qHTS; Vitamin D3 receptor (Homo sapiens), P11473; VDR-SRC2-3 peptide fluorescence polarization, 2 h; Potency, µM, inactives show max response, negative = inhibition, most hits filed as inhibitors; actives 0.93% (n = 400,000); AID 504847, 2011; also: potency is read from the fitted curve at half-maximal effect; % is scaled to controls: 0 for no effect and ±100 for the full control effect
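Measured by FP: displacement of SRC2-3 coactivator peptide from VDR by library compounds, following a two-hour ambient incubation.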
Active calls of the source: *; u = inconclusive; x = not tested or not shown. Compounds with a hit are over-represented: about 3.1% of the library has one in this group of screens. Unless noted, calls follow the shape of the dose curve; as a rule, active = well fitted curve in the direction sought with a large enough effect; inconclusive = small, poorly fitted or top-dose-only effect, or another doubt; inactive = no such curve, though single readings can be large; an effect the other way counts as inactive or inconclusive.

SMILES	PLK1 PBD inh	TSHR antagonist	Vif-A3F inh	Vif-A3G inh	VDR inhibitor
CCOC(=O)c1cccc(NC(=O)CCc2nnc3ccc(N4CCN(C)CC4)nn23)c1	24µM*	6	3%	-3%	-12%
CCN1CCc2c(sc(-n3cccc3)c2C(C)NC(=O)Nc2ccc(C(=O)OC)cc2)C1 (stereo not drawn)	x	x	22µM*	u	16%
Cc1ccc(N2CCN(C(=S)c3ccc(N(C)C)cc3)CC2)cc1	17µM*	-14	-1%	1%	u
N=C1S/C(=C\c2cn[nH]c2-c2ccc(F)cc2)C(=O)N1c1ccccc1F	27µM*	-21	-3%	0%	-20%
Cc1nc([N+](=O)[O-])cn1CC(=O)c1ccc2c(c1)OCCCO2	x	x	x	-2%	x
O=C1O/C(=C/Br)CCC1c1cccc2ccccc12 (stereo not drawn)	x	-7	x	x	18µM*
O=C(CCS(=O)(=O)c1ccc(Br)cc1)NCc1ccc(F)cc1	-19%	-126*	21%	-9%	u
COc1ccccc1Nc1nc(N)nc(CSc2ncccn2)n1	27µM*	2	-5%	0%	-14%
Cc1ccc(NS(=O)(=O)c2ccc(Br)s2)cc1S(=O)(=O)N1CCOCC1	-2%	-2	-6%	-2%	3%
Nc1nnc(CSCc2ccc(Cl)cc2)s1	-9%	4	-3%	2%	3%
CCOC(=O)c1c(-c2cccc([N+](=O)[O-])c2)csc1NC(=O)CCCOc1ccccc1OC	30µM*	-9	0%	1%	5%
COc1cc(SC)ccc1C(=O)N1CCC(Cc2ccccc2)CC1	x	-10	x	x	u
CC[N+](C)(C)c1ccc(/C=C/c2ccc3ccccc3n2)cc1	x	x	x	-5%	x
O=C1ON=C(c2cccc([N+](=O)[O-])c2)/C1=C/c1ccc(O)cc1	1.5µM*	6	-8%	-25%	u
CCNc1ncc2nc(-c3ccccc3)c(=O)n(C[C@H]3CCCO3)c2n1	x	x	x	x	-10%
CCOC(=O)CC(NCc1ccc(OC)c(OCC)c1)c1ccc(C)cc1 (stereo not drawn)	21µM*	-11	1%	-2%	-11%
CCNC(=O)c1ccccc1-c1nc(-c2ccccc2OC)no1	2%	-3	-3%	-5%	-11%
Nc1cc(C(F)(F)F)ccc1S(=O)(=O)Nc1cccc2c1NCCC2	x	x	x	-26%	-7%
COc1ccc(Cl)cc1NC(=S)Nc1ccccc1C	11µM*	-9	0%	-1%	u
CCCCC(=O)N1CCN(c2nc(-c3ccc(F)cc3)cs2)CC1	-7%	0	6%	1%	-15%
COc1cc(-c2[nH]nc3c2C(c2ccoc2)C(C#N)=C(N)O3)cc(OC)c1OC (stereo not drawn)	u	-18	-8%	0%	-14%
CCCCC(CC)C/C=C1\CC(C(=O)OCC)Oc2ccccc21 (stereo not drawn) (tested in a mixture with another compound)	x	x	x	x	-6%
CC(=O)Nc1ccccc1NS(=O)(=O)c1ccccc1NO	x	x	x	1%	u
CCNC(=S)N/N=C/c1cn(Cc2ccc(F)cc2)c2ccccc12	0%	0	-3%	-11%	0%
CC(/C=C/c1ccccc1F)=N\NC(=O)c1ccc(Cl)cc1	5.3µM*	20	4%	-1%	u
SMILES	PLK1 PBD inh	TSHR antagonist	Vif-A3F inh	Vif-A3G inh	VDR inhibitor
C=CCOc1ccc(-c2nc3c(c(=O)[nH]c(=O)n3CCCC)n2C)cc1OC	21µM*	-1	3%	-2%	u
Cc1ccc(S(=O)(=O)N2[C@@H](c3ccc(Cl)cc3)C(C(=O)O)=CC[C@H]2c2ccc(Cl)c(Cl)c2)cc1	u	-8	-2%	-19%	u
CCOC(=O)c1ccc(NC(=S)Nc2cccc(C)n2)cc1	-12%	-6	11µM*	3%	-12%
CC(=O)CC1(O)C(=O)N(Cc2ccccc2)c2ccccc21 (stereo not drawn)	27µM*	3	x	1%	-24%
O=c1cc(Br)c(O)c(Br)cc1Br	21µM*	x	u	-2%	u
CCOc1ccccc1N(C)C(=O)c1ccc2c(=O)n3c(nc2c1)CCCCC3	24µM*	-3	-9%	-2%	-22%
c1ccc2c(c1)ncn2Cc1nnc2sc(-c3ccc4c(c3)OCO4)nn12	19µM*	-4	0%	1%	-9%
CCOC(=O)c1sc(NC(=S)NC(=O)c2ccco2)nc1C	-23%	-1	22µM*	-1%	-2%
Nc1c(S(=O)(=O)O)cc(Nc2ccc(Nc3nc(Cl)nc(Nc4ccc(S(=O)(=O)O)cc4)n3)c(S(=O)(=O)O)c2)c2c1C(=O)c1ccccc1C2=O	x	-30	x	2%	u
O=C(CN(CC1CCCO1)C(=O)CCC(=O)Nc1ccccn1)NCC1CCCO1 (stereo not drawn)	-2%	0	-15%	0%	-17%
O=c1c2cn[nH]c2nc(SCc2cc(=O)n3cc(Br)ccc3n2)n1-c1ccc(Br)cc1	21µM*	2	5%	-2%	-6%
C[N+]1(CC(=O)c2cccc([N+](=O)[O-])c2)CCOCC1	x	x	x	2%	x
COc1ccccc1C(=O)N/C(=C/c1ccc(Br)cc1)C(=O)NCCCn1ccnc1	-7%	-3	3%	-1%	-7%
COc1ccc2ccc3c(c2c1)N=C[C@]1(O3)N(C)c2ccccc2C1(C)C	3µM*	-1	-1%	-10%	-12%
O=C(O)[C@H](CC(=O)N1C[C@H]2CCCC[C@H]2C1)Cc1ccccc1	x	x	x	x	6%
COC(=O)c1ccccc1NC1=C/C(=N\S(=O)(=O)c2ccc(C(=O)O)cc2)c2ccccc2C1=O	u	-36	18%	-1%	25µM*
COc1cc2oc(=O)c3c4c(cc5ccc(c1CCN(C)C)c2c53)OCO4	x	x	x	x	40µM*
CS(=O)(=O)C1=NSC2=NC(=O)/C(=C\c3ccc(-c4ccccc4)o3)C(=N)N21	x	-31	x	x	x
C[C@@H]1C(=O)N(S(=O)(=O)c2ccccc2[N+](=O)[O-])[C@H]1c1ccc(-c2ccccc2)cc1	x	x	x	2%	-20%
Cc1ccc(C)c(/C=C/C(=O)c2ccccc(=O)c2O)c1	u	-6	u	u	45µM*
COc1ccc(-c2oc(=O)c3cc(OC)c(OC)cc3c2-c2ccc3c(c2)OCO3)cc1	-7%	-7	0%	1%	-9%

From PubChem
